Measured values: the supplement of paper PMC3545927
The other results are listed elsewhere or left out. No count for the full screen is at hand.

Molecular target: furin, P09958
Assay: furin cleavage Z-score vs untreated control; higher = more cleavage, active = 3.5 or more, inactive = 1 or less, 8 variable residues between constant flanks
Method in brief: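 Furin cleavage was scored on 8-mer peptides joined to a cDNA oligonucleotide and bound to magnetic beads at the N-terminus. Digestion with purified furin (1:10 enzyme:substrate, 0.01 ml, 50 mM HEPES pH 7.5, CaCl2, NaCl) lasted 7.5, 15 or 30 min. Freed DNA was tagged with adapters by PCR, sequenced and counted; the cleavage Z-score is the lowess-adjusted log count versus furin-free reactions, scaled by median absolute deviation.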

Chain of furin, P09958 (P09958 whole entry): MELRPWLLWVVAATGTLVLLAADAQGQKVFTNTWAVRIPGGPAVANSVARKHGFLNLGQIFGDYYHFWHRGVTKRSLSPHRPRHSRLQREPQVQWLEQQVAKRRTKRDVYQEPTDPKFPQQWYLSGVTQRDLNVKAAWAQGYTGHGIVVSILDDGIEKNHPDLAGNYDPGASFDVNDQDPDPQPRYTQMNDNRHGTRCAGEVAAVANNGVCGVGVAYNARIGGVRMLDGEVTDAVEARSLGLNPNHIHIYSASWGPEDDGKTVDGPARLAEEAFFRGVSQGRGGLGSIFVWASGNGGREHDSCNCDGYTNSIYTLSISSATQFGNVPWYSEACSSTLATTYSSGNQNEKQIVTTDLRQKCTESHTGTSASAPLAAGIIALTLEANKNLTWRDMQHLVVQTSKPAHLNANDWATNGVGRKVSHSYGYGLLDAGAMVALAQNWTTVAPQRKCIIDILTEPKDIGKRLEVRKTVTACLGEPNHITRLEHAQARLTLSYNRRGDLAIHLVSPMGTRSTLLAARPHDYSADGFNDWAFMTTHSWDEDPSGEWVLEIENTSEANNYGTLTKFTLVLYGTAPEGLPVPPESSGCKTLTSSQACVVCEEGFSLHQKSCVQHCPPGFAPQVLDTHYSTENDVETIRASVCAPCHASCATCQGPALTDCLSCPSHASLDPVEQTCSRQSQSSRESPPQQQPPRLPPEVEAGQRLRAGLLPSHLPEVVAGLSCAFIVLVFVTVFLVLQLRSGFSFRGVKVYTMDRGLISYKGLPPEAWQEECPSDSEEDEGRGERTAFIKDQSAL

Sequence | furin cleavage Z-score (7.5 min) | furin cleavage Z-score (15 min) | furin cleavage Z-score (30 min)
CAQEMEECSQAGNASASA [HC1802] | -0.772 (inactive) | 0.513 (inactive) | -1.67 (inactive)
CAVVCCSMGYAGNASASA [HC2076] | -1.88 (inactive) | -0.775 (inactive) | -0.0504 (inactive)
CAVVECSMSYAGNASASA [HC2032] | -0.21 (inactive) | -0.185 (inactive) | 0.282 (inactive)
CAYYRGLDVSAGNASASA [HC869] | 0.136 (inactive) | -0.206 (inactive) | -0.42 (inactive)
CATLSTALAEAGNASASA [HC1330] | -0.432 (inactive) | -1.49 (inactive) | -1.25 (inactive)
CAVRFRGKREAGNASASA [FS-514] | 11.2 (active) | 9.46 (active) | 7.95 (active)
CAALSRGKREAGNASASA [FS-1584] | 11.2 (active) | 11.6 (active) | 8.56 (active)
CARLFRGLDSAGNASASA [FS-2430] | -0.523 (inactive) | -0.794 (inactive) | 0.531 (inactive)
CAVRVQGLLRAGNASASA [HC617] | -0.956 (inactive) | -0.879 (inactive) | -0.866 (inactive)
CARLSRGTRPAGNASASA [FS-1748] | 1.1 | 0.607 (inactive) | 1.39
CAMEECSQWLAGNASASA [HC1748] | 1.29 | 1.35 | -0.383 (inactive)
CAQEMGGNITAGNASASA [HC1278] | 0.989 (inactive) | 0.052 (inactive) | 0.798 (inactive)
CAANGSGPDQAGNASASA [HC398] | -0.135 (inactive) | -1.15 (inactive) | 0.257 (inactive)
CAEVCCSMSYAGNASASA [HC1992] | 0.759 (inactive) | 0.26 (inactive) | 0.528 (inactive)
CAAAIGSVGLAGNASASA [HC1079] | -0.425 (inactive) | -0.896 (inactive) | -0.452 (inactive)
CARRRRAVGLAGNASASA [FS-2595] | 3.99 (active) | 4.72 (active) | 5.23 (active)
CARRRRLVWTAGNASASA [FS-2079] | -0.712 (inactive) | 0.718 (inactive) | 2.58
CARTMRSSAGAGNASASA [FS-2831] | 0.517 (inactive) | -0.365 (inactive) | 0.495 (inactive)
CARRRRCVGLAGNASASA [FS-2403] | 2.54 | 1.19 | 5.18 (active)
CARRRRSVQLAGNASASA [FS-1789] | 1.43 | 0.51 (inactive) | 2.7
CARTMRSVGLAGNASASA [FS-1936] | 5.41 (active) | 6.11 (active) | 5.7 (active)
CARRRRDVVTAGNASASA [FS-2232] | 11.1 (active) | 11.8 (active) | 8.98 (active)
CAADVVCCSMAGNASASA [HC2103] | 1.06 | 0.666 (inactive) | 0.566 (inactive)
CATLVFDITKAGNASASA [HC602] | 1.27 | 0.292 (inactive) | -0.917 (inactive)
CALITWGADTAGNASASA [HC652] | 0.62 (inactive) | 1.26 | -1.35 (inactive)
CAQLSAPSLKAGNASASA [HC1263] | 1.12 | 0.729 (inactive) | -0.193 (inactive)
CARGRRSLEFAGNASASA [FS-1952] | 4.88 (active) | 7.64 (active) | 7.06 (active)
CARSVRPVEFAGNASASA [FS-3100] | -0.873 (inactive) | -2.07 (inactive) | -1.68 (inactive)
CAVYRRSLGKAGNASASA [FS-2202] | -0.0765 (inactive) | -0.584 (inactive) | -0.11 (inactive)
CARGRRSLGSAGNASASA [FS-1713] | 7.83 (active) | 9.89 (active) | 8.32 (active)
